ERa coact inh: ER-alpha (human) coactivator binding inhibition; P03372; TR-FRET ER-alpha LBD / SRC-1 peptide, estradiol-bound; inhibition, % at 25.6 µM; hit rate 1.7% among 86,000; in the data active = inhibition above about 50%
CD11b adhes inh: CD11b/CD18-fibrinogen binding inhibition. hit rate 0.54% among 93,000. inhibition, % at 10 µM. P05107+P11215. K562 CD11b/CD18 adhesion to fibrinogen, ATPlite luminescence; Mn2+ added to activate the integrin;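 active = primary inhibition of 50% or more at 10 µM, then 40% or more on retest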
ERb SRC1 inh: ER-beta (human) coactivator binding inhibition; Q92731; TR-FRET ER-beta LBD / SRC1-Cy5 peptide binding; receptor agonist-loaded with 1 µM estradiol; inhibition, % at 25.6 µM; hit rate 1.3% among 86,000; AID 633;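 active = compounds whose percent inhibition of the receptor-coactivator binding signal exceeds about 50% in the single-dose screen, limit read from the data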
ERa SRC1 pot: enhances coactivator binding to human estrogen receptor alpha | coactivator binding (% of control), % at 25.6 µM | hit rate 1.3% among 86,000 | TR-FRET ERalpha-LBD/SRC-Cy5 coactivator binding, 2 h; 100 = basal binding, no effect; in the data active = activity above about 200%;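 also: binding measured in presence of low estradiol as agonist stimulus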
Mac1 fbg enh: increases human CD11b/CD18 adhesion to fibrinogen; P05107+P11215; K562 CD11b/CD18 adhesion to fibrinogen, ATPlite luminescence; activation, % at 10 µM; hit rate 0.07% among 93,000; AID 1499;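 active = 10 µM primary screen giving 50% or more activity, confirmed by 40% or more on retest at that dose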
FAK blocker: blocks human focal adhesion kinase activity; inhibition, %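 (tested at 7 µM)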; biochemical FAK kinase activity assay; hit rate 0.84% among 97,000; Q05397; in the data active = inhibition above about 19%
Target sequence (Q05397 whole entry, looked up): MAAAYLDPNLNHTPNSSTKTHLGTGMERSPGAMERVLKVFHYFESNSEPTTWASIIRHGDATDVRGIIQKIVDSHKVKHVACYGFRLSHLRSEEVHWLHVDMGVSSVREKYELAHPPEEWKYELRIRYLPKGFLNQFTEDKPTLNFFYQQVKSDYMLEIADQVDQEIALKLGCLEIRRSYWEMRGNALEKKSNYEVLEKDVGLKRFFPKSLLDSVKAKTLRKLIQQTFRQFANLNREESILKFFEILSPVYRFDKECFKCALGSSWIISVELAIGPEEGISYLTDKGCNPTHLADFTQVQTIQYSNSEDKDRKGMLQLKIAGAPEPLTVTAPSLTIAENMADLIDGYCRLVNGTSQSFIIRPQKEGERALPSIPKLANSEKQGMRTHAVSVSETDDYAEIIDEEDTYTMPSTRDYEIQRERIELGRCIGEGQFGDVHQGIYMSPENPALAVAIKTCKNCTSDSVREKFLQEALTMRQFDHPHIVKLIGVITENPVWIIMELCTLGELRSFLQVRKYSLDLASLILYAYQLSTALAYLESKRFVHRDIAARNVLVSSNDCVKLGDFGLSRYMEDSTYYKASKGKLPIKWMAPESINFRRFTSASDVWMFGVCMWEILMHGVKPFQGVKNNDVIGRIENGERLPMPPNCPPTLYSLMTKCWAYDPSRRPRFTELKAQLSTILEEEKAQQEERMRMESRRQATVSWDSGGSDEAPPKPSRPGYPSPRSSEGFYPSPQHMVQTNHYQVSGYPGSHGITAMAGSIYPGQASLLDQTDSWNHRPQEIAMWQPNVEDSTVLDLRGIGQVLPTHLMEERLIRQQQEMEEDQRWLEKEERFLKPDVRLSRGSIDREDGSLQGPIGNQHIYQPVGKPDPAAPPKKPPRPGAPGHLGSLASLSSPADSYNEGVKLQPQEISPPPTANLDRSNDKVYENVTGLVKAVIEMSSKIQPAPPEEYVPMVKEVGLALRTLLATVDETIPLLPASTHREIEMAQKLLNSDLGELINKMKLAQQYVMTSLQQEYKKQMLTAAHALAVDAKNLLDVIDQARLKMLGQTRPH
Numbers stand for hits; [ ] = remark or other dose. Only some compounds are listed: those with a hit (about 3.5% of all), similar ones and a draw of the others.

`Cc1ccc(OCC(=O)c2cc(C)n(C3CC3)c2C)c([N+](=O)[O-])n1` gave CD11b adhes inh inactive and Mac1 fbg enh inactive.
For CCOC(=O)CNC(=O)CSc1nnc(-c2ccncc2)n1-c1ccc(Cl)cc1 the results were ERa coact inh inactive, ERb SRC1 inh inactive, ERa SRC1 pot inactive and FAK blocker inactive.
Cc1noc(C)c1COC(=O)c1cc2c(C)nn(-c3ccc(F)cc3)c2s1 was read as ERa coact inh 74.1[fluorescence artefact?], CD11b adhes inh inactive, ERb SRC1 inh 58.6[fluorescence artefact?], ERa SRC1 pot inactive and Mac1 fbg enh inactive.
Screening Cc1sc2ncn3c(C)nnc3c2c1C returned ERa coact inh inactive, CD11b adhes inh inactive, ERb SRC1 inh inactive, ERa SRC1 pot inactive, Mac1 fbg enh inactive and FAK blocker inactive.
For COc1ccc(NC(=O)CSc2nc(O)c(Cc3ccccc3)c(=O)[nH]2)cc1 the results were ERa coact inh inactive, CD11b adhes inh inactive, ERb SRC1 inh inactive, ERa SRC1 pot inactive, Mac1 fbg enh inactive and FAK blocker inactive.
COC(=O)C1=C(O)/C(=C\c2ccc(CNC(=O)C(=O)Nc3ccc(C)cc3)o2)N=C1C was read as ERa coact inh 72[fluorescence artefact?], ERb SRC1 inh inactive, ERa SRC1 pot inactive and FAK blocker inactive.
For Cc1nc2c(Br)c3nc(C(F)(F)F)[nH]c3c(Br)c2[nH]1 the results were ERa coact inh inactive, CD11b adhes inh inactive, ERb SRC1 inh 74[fluorescence artefact?], ERa SRC1 pot inactive, Mac1 fbg enh inactive and FAK blocker inactive.
COc1ccc2c(Cl)c(C(=O)NCCCn3ccnc3)sc2c1Cl was read as ERa coact inh inactive, ERb SRC1 inh inactive, ERa SRC1 pot 276 and FAK blocker inactive.
For Cc1ccc(Nc2nnc(SCC(=O)Nc3ccc(S(=O)(=O)N4CCOCC4)cc3)s2)cc1 the results were ERa coact inh inactive, CD11b adhes inh 52.0, ERb SRC1 inh inactive, ERa SRC1 pot inactive, Mac1 fbg enh inactive and FAK blocker inactive.
Screening CCOc1ccc(N(C)S(=O)(=O)c2ccc3[nH]cc(C(=O)NCC4CCCO4)c(=O)c3c2)cc1 (stereo not given) returned ERa coact inh inactive, CD11b adhes inh inactive, ERb SRC1 inh inactive, ERa SRC1 pot inactive, Mac1 fbg enh inactive and FAK blocker inactive.
Screening Cc1ccc(C2CC(c3ccc(F)cc3)Nc3nc(N)nn32)cc1 (stereo not given) returned ERa coact inh inactive, CD11b adhes inh inactive, ERb SRC1 inh inactive, ERa SRC1 pot inactive and Mac1 fbg enh inactive.
For COc1ccc(CCN2CC34C=CC(O3)C(C(=O)NCc3ccccc3)C4C2=O)cc1OC (stereo not given) the results were CD11b adhes inh inactive, Mac1 fbg enh inactive and FAK blocker inactive.
Screening Cn1nnnc1SCC(=O)Nc1ccccn1 returned ERa coact inh inactive, CD11b adhes inh inactive, ERb SRC1 inh inactive, ERa SRC1 pot inactive, Mac1 fbg enh inactive and FAK blocker inactive.
COc1ccc(CC(=O)Nc2ccc(-c3noc(COc4ccccc4C)n3)cc2)cc1 was read as ERa coact inh inactive, CD11b adhes inh inactive, ERb SRC1 inh inactive, ERa SRC1 pot inactive and Mac1 fbg enh inactive.
`O=C(NNC(=S)Nc1cccc2ccccc12)c1cccc(Br)c1` gave ERa coact inh inactive, CD11b adhes inh 89, ERb SRC1 inh inactive, ERa SRC1 pot inactive, Mac1 fbg enh inactive and FAK blocker inactive.
Cc1cc2nc(C)n(CCCNC(=O)Nc3cccc4ccccc34)c2cc1C was read as ERa coact inh 51[fluorescence artefact?], CD11b adhes inh inactive, ERb SRC1 inh inactive, ERa SRC1 pot inactive, Mac1 fbg enh inactive and FAK blocker inactive.
O=C(Nc1ccc(Cc2ccncc2)cc1)c1ccc(S(=O)(=O)N2CCOCC2)cc1 was read as ERa coact inh inactive, CD11b adhes inh 93, ERb SRC1 inh inactive, ERa SRC1 pot inactive, Mac1 fbg enh inactive and FAK blocker inactive.
CN(C)CCCNCCCNC(=O)/C(=N\O)c1ccccn1 was read as ERa coact inh inactive, ERb SRC1 inh inactive, ERa SRC1 pot inactive and FAK blocker inactive.
For O=C(N/C=N/OCc1ccc(Cl)cc1Cl)NOCc1c(Cl)cccc1Cl the results were ERa coact inh inactive, CD11b adhes inh inactive, ERb SRC1 inh inactive, ERa SRC1 pot 213, Mac1 fbg enh inactive and FAK blocker inactive.
`O=c1ccc(/C=C/c2ccccc2)nn1Cc1ccc(Cl)cc1Cl` gave ERa coact inh inactive, CD11b adhes inh inactive, ERb SRC1 inh inactive, ERa SRC1 pot active[fluorescence artefact?], Mac1 fbg enh inactive and FAK blocker inactive.
For CCOC(=O)C1=C(c2ccccc2)N2CCN=C2S1 the results were ERa coact inh inactive, ERb SRC1 inh inactive, ERa SRC1 pot 424[fluorescence artefact?] and FAK blocker inactive.
For N#Cc1nc(COc2ccc(Br)cc2)oc1NCCCn1ccnc1 the results were ERa coact inh inactive, CD11b adhes inh inactive, ERb SRC1 inh inactive, ERa SRC1 pot inactive, Mac1 fbg enh inactive and FAK blocker inactive.
`COC(=O)NC1CCS(=O)(=O)C1` (stereo not given) gave ERa coact inh inactive, ERb SRC1 inh inactive, ERa SRC1 pot inactive and FAK blocker inactive.
`COc1ccc(Cl)cc1N1Cc2ccccc2C1` gave ERa coact inh inactive, CD11b adhes inh inactive, ERb SRC1 inh inactive, ERa SRC1 pot inactive, Mac1 fbg enh inactive and FAK blocker inactive.
`COC(=O)c1ccc(Cl)c(NC(=O)NC2CCCCC2)c1` gave ERa coact inh inactive, CD11b adhes inh inactive, ERb SRC1 inh inactive, ERa SRC1 pot 244[fluorescence artefact?], Mac1 fbg enh inactive and FAK blocker inactive.
Screening Cc1ccc(C(C(=O)NC2CCCCC2)N(CCC(C)C)C(=O)CNC(=O)c2ccco2)o1 (stereo not given) returned ERa coact inh inactive, CD11b adhes inh inactive, ERb SRC1 inh inactive, ERa SRC1 pot inactive, Mac1 fbg enh inactive and FAK blocker inactive.
O=C(NCCc1nc2ccccc2[nH]1)/C(=C/c1ccco1)NC(=O)c1ccc(Br)o1 was read as CD11b adhes inh inactive and Mac1 fbg enh inactive.
Cc1ccc2cc(C#N)c(N3CCCN(S(=O)(=O)c4ccccc4)CC3)nc2c1 was read as ERa coact inh inactive, CD11b adhes inh inactive, ERb SRC1 inh inactive, ERa SRC1 pot 350[fluorescence artefact?], Mac1 fbg enh inactive and FAK blocker inactive.
Screening CS(=O)(=O)N(CC(=O)N/N=C/c1cccs1)c1cccc(Cl)c1Cl returned CD11b adhes inh inactive, Mac1 fbg enh inactive and FAK blocker inactive.
COc1ccc(CCN2C(=NC(=O)CCC(=O)O)SC3CS(=O)(=O)CC32)cc1 (stereo not given) was read as ERa coact inh inactive, ERb SRC1 inh inactive, ERa SRC1 pot inactive and FAK blocker inactive.
For c1cc(-c2nc3cc(Cc4ccc5oc(-c6ccncc6)nc5c4)ccc3o2)ccn1 the results were ERa coact inh inactive, CD11b adhes inh inactive, ERb SRC1 inh inactive, ERa SRC1 pot 221[fluorescence artefact?] and Mac1 fbg enh inactive.
`O=C(Nc1nc2c(Cl)cccc2s1)c1ccc(Br)o1` gave ERa coact inh inactive, CD11b adhes inh inactive, ERb SRC1 inh inactive, ERa SRC1 pot 535[fluorescence artefact?], Mac1 fbg enh inactive and FAK blocker inactive.

High-throughput results as filed in PubChem BioAssay.
